# Screening results: PubChem, several laboratories
# In the library only some 5.2% were active in any assay of this set; here they are far more common.
# CendR NRP1 mod: NRP-1/CendR interaction modulation. O14786. FAM-RPARPAR peptide binding to NRP-1, fluorescence polarization. inhibition, % at 25 µM. hit rate 0.85% among 360,000;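 active means inhibition or corrected inhibition above about 18%, plus a signal ratio from 0.5 to 1.5, limit read from the data, passing the limit was not always enough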
# Target sequence (O14786 whole entry, looked up): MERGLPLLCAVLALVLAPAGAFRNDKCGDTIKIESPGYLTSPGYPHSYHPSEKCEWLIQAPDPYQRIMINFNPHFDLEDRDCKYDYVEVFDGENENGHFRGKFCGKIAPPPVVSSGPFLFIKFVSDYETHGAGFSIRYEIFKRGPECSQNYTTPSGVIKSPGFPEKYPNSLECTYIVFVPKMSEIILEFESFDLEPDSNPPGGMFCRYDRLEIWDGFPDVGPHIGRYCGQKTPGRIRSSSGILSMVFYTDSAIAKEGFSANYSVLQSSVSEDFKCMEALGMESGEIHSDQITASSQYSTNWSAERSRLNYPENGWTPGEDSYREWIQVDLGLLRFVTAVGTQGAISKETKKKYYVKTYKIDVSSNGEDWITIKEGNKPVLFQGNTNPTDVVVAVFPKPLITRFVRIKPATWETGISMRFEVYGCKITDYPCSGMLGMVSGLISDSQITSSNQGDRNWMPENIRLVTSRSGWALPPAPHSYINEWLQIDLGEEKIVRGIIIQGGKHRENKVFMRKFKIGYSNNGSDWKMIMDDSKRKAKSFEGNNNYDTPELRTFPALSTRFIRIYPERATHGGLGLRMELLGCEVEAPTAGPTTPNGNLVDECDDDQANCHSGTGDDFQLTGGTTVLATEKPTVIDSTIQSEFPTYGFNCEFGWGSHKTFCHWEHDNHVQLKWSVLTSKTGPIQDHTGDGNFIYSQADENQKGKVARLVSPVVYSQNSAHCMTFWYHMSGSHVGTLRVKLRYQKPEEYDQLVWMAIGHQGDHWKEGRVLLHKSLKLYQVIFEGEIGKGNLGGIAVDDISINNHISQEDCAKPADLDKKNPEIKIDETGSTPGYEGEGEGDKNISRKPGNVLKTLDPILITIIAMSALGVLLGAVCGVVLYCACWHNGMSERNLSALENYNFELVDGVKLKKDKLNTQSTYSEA
# Yeast superoxide: lowers age-related superoxide in aged yeast cells; S. cerevisiae aged cells, superoxide DHE fluorescence; hits give low values; superoxide response (% of plate mean), % at 10 µM; hit rate 0.18% among 330,000; AID 2690;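 active means superoxide response under a set limit, about three screen SD below normal, cut at about 65% in these data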;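 further: yeast aged for seven days with compound at 30 °C before DHE staining; 100% = average MFI of all compound-treated wells on the plate with controls excluded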
# PfM18AAP inh: PfM18AAP enzyme inhibition; recombinant PfM18AAP, H-Glu-NHMec fluorogenic cleavage; inhibition, % at 7.35 µM; hit rate 1.2% among 290,000; AID 1822;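 active means inhibition above the campaign mean inhibition over all tested compounds plus 3 SD, cut at about 28% in these data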;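 further: 0% = plate median of test compound wells and 100% = 2 mM ZnCl2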
# APOBEC3G inh: inhibitors of human APOBEC3G DNA deaminase; recombinant A3G, ssDNA deamination FAM/TAMRA fluorescence; inhibition, % at 20 µM; hit rate 0.28% among 330,000; AID 493012;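 active means inhibition of at least 40% at 20 µM, with no more than 30% in the related APOBEC3A deaminase screen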;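 further: plate controls were DMSO wells with A3G for no effect and wells lacking A3G enzyme for full effect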
# A3A deaminase: blocks human APOBEC3A ssDNA deamination; P31941; recombinant A3A, FAM/TAMRA ssDNA deamination fluorescence; inhibition, % at 20 µM; hit rate 0.41% among 330,000;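 active means at least 40% inhibition at 20 µM here, with at most 30% in a related deaminase screen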;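 further: plate controls were A3A with DMSO for no effect and wells lacking A3A enzyme for full effect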
# ALR inh: human ALR oxidase inhibition via reduced H2O2 | purified ALR, DTT oxidation, H2O2 HRP-luminol luminescence | P55789 | inhibition, % (no concentration beside the values) | hit rate 3.8% among 290,000 | AID 485317;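 active means mean replicate inhibition above about 79%, with every replicate also reaching it, limit read from the data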
# APOBEC3A confirm: confirmation of human APOBEC3A DNA deaminase inhibitors | shares compounds with A3A deaminase | recombinant A3A, ssDNA deaminase UDG fluorescence assay | inhibition, % at 20 µM | hit rate 63% among 1,400;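 active means inhibition reaching a set limit, 80% of the first screen's cutoff, at 20 µM in any replicate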;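 further: plate controls were DMSO wells with A3A for no effect and wells lacking A3A enzyme for full effect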
# UDG ctr A3A: inhibits UDG, flagging false APOBEC3A inhibitors; shares compounds with A3A deaminase; UDG counterscreen, FAM/TAMRA uracil oligo fluorescence; inhibition, % at 20 µM; 1,000 tested, under 10 active; AID 504714; call rule not given here
# Numbers without * were called inactive; nt = no result given.
SMILES,CendR NRP1 mod,Yeast superoxide,PfM18AAP inh,APOBEC3G inh,A3A deaminase,ALR inh,APOBEC3A confirm,UDG ctr A3A
CCCCNC(=O)[C@H]1C[C@H]1[C@@H](O)[C@H](CO)NC(=O)[C@H](Cc1ccccc1)NC(=O)OC(C)(C)C,4,101,-6,-8,66*,0,-9,-1
Cc1ccc(/C=C/c2ccc(N(C)C)cc2)[n+](C)c1,-213,92,7,6,60*,99*,67*,-3
CC[n+]1ccccc1/C=C/c1ccc(N(C)C)cc1,-144,nt,0,nt,nt,nt,nt,nt
CN(C(=O)COC(=O)CSc1cc(Cl)ccc1Cl)c1c(N)n(Cc2ccccc2)c(=O)[nH]c1=O,-5,101,nt,8,41*,nt,-1,nt
Cc1ccccc1C(=O)NC1CCN(C(=O)NC2CCCCC2)CC1,5,90,-3,-5,0,2,nt,nt
CCC(C)c1ccccc1NC(=O)c1cccc(-n2cnnn2)c1 (stereo not given),3,102,nt,2,52*,-6,34*,-38
Cc1c(NC(=O)c2cc(-n3cnnc3)ccc2Cl)cccc1-c1nc2ccccc2o1,-14,104,1,25,46*,-1,64*,-2
Nc1nc(/C=C/c2ccc(F)cc2)nc(-c2ccccc2O)n1,-4,107,-11,-1,1,-21,nt,nt
CN(C[C@H](Cc1ccccc1)N(C[C@H](Cc1ccccc1)N(CCC(C)(C)C)N=O)N=O)N=O,-9,nt,-6,-6,98*,nt,-3,-2
COc1ccc(CCN2C(=O)CC(Sc3ncccc3C(=O)O)C2=O)cc1OC (stereo not given),3,123,0,-4,98*,-13,-5,2
COc1ccc(N(CC(=O)Nc2ccc(C)c(C)c2)C2=NC3CS(=O)(=O)CC3S2)cc1 (stereo not given),-1,94,0,-15,-3,42,nt,nt
Cc1ccc(NC(=O)CSc2nc(=O)cc(N)n2-c2ccccc2)cc1,1,99,-5,-7,-3,nt,nt,nt
O=C(CC12CCC(CC1)C2)NCc1ccc2c(c1)OCO2,4,110,-7,-3,44*,nt,-4,-1
CCN(CC)c1ccc(NC(=O)CSc2n[nH]c(-c3ccco3)n2)cc1,-3,96,nt,-5,-4,nt,nt,nt
CCOC(=O)c1ccc(NC(=O)CSc2nnc(C)n2-c2ccccc2)cc1,1,101,-6,3,2,-7,nt,nt
O=C1/C(=C/c2ccco2)SC(=S)N1C1CCS(=O)(=O)C1 (stereo not given),-7,102,31*,18,47*,-5,52*,nt
COc1cccc(/C=N/n2c(COc3ccccc3)n[nH]c2=S)c1,3,98,24,8,0,-3,nt,nt
C[n+]1cnc(-c2ccccc2)cc1-c1ccccc1,3,118,-9,29,45*,-8,62*,0
CCOC(=O)[C@@H]1[C@H]2COc3ccc(Br)cc3[C@@H]2N2C(=O)N(c3cccc(F)c3)C(=O)[C@@]12C,10,93,0,10,-4,-6,nt,nt
COc1cccc(-c2nc(-c3ccc4c(c3)NC(=O)CO4)cs2)c1,5,104,0,-8,-5,-21,nt,nt
COc1cc(NS(=O)(=O)c2ccc(NC(=S)NC(=O)/C=C/c3ccco3)cc2)ncn1,-182,nt,8,23,55*,nt,73*,-4
CCN1CCN(c2ccc(S(=O)(=O)N3CCCCC3)cc2NC(=O)COc2cc(C)ccc2Cl)CC1,-10,102,nt,15,57*,nt,73*,3
CCc1noc(C)c1C(=O)NNC(=O)c1cc(OC)c(OC)c(OC)c1,-3,106,nt,9,62*,0,54*,-1
CCN(Cc1ccc(OC)c(F)c1)C(=O)C1CCCO1 (stereo not given),9,86,-4,5,56*,-3,32*,-3
CCCN1CCC(=O)N(CCSc2ccccc2)CC1,5,103,-2,-13,-4,-3,nt,nt
SMILES,CendR NRP1 mod,Yeast superoxide,PfM18AAP inh,APOBEC3G inh,A3A deaminase,ALR inh,APOBEC3A confirm,UDG ctr A3A
Cc1ccoc1C(=O)NCc1occc1C(=O)O,-12,110,3,10,40,-26,28,nt
O=C(CCNC(=O)Cn1cnc2ccccc2c1=O)NCC1CCCO1 (stereo not given),4,99,-10,-2,-1,-5,nt,nt
O=C(COC(=O)c1nc(Cl)c(Cl)c(Cl)c1Cl)c1ccc[nH]1,-9,88,nt,13,45*,4,4,nt
Cc1ccc(C(=O)NNC(=O)c2ccc(S(=O)(=O)N3CCCCC3)cc2)cc1,14,127,nt,-8,-4,-1,nt,nt
Cc1nnc(SCC(=O)N2N=C(c3ccc(Cl)cc3)CC2c2ccco2)[nH]c1=O (stereo not given),-96,107,9,13,50*,63,10*,-2
CCN1C(=NCCOC)N[C@@H](c2ccccc2)[C@H](C(=O)OC)[C@H]1C,6,102,nt,9,46*,-3,75*,1
COc1cccc(Nc2nc(-c3sc(C)nc3C)cs2)c1,5,100,-2,-2,-3,7,nt,nt
COC(=O)c1ccc(OCC(O)CN2CCN(C(=O)c3ccco3)CC2)cc1 (stereo not given),4,107,-7,-6,-3,nt,nt,nt
CCOC(=O)c1ccc2c(c1)N(C)C(=O)c1ccccc1S2,-3,104,6,13,57*,-5,82*,-3
COc1cc2nc(CN3CCN(S(=O)(=O)c4ccc(Br)cc4)CC3)[nH]c(=O)c2cc1OC,3,102,nt,-8,-6,-2,nt,nt
COc1cc2c(cc1OC)CN(C(=O)CCOc1ccccc1C)CC2,0,94,-15,-4,1,nt,nt,nt
O=C(Nc1nc2ccccc2s1)C1CCN(S(=O)(=O)c2cc([N+](=O)[O-])ccc2Cl)CC1,-5,114,28*,22,80*,nt,40*,nt
CC(=O)Nc1nc2c(ccc3ccccc32)s1,-9,100,-2,9,49*,-10,13,nt
O=C1CCCC/C1=C\Nc1ccc(Cl)cn1,-11,126,-7,2,42*,-16,3,nt
Cc1cccc(C)c1NC(=O)C(C)Sc1n[nH]c(-c2ccncc2)n1 (stereo not given),12,94,1,-8,82*,nt,-10,1
CC(C)Oc1ccc(C(=O)CCN2CCOCC2)cc1,-7,100,nt,4,0,53,nt,nt
CCn1c(/C=C/c2cc[n+](C)cc2)nc2ccccc21,1,109,9,11,53*,-12,47*,nt
CSc1cccc(N2CC(C(=O)Nc3cccc(S(=O)(=O)N4CCCC4)c3)CC2=O)c1 (stereo not given),-1,105,nt,15,56*,-5,14,nt
